In PubChem BioAssay (NCATS):
Records with an inconclusive call do not appear. Active and inactive are the calls of the source. Calls follow the shape of the dose curve; as a rule, active = well fitted inhibition curve with a large enough effect; inconclusive = small, poorly fitted or top-dose-only effect; inactive = flat fitted curve, though single readings scatter.

Each compound was assayed on CRL-7250 (assay: qHTS assay to identify novel small-molecules to repurpose for Merkel cell carcinoma treatment (AID 1296009; also: nearly all actives have a fitted effect of over 60% in size)). Conditions: MCC and control cell lines, CellTiter-Glo viability, 72 h; series mostly up to 92 µM; activity change, negative = cytotoxicity: at the top concentration.
How it was run: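 Cell viability measured by CellTiter-Glo following 72 hr compound treatment at 37 degree celsius, with NPC and MIPE libraries tested in 8- and 11-point concentration series.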

SMILES | outcome
CC(=O)O[C@@H](C[C@@H]1C=C(C)C(=O)O1)[C@H](C)[C@H]1CCC2[C@@]3(C)CC[C@H](O[C@@H]4O[C@H](CO)[C@@H](O)[C@H](O)[C@H]4O[C@@H]4O[C@@H](C)[C@H](O)[C@@H](O)[C@H]4O)C(C)(C)C3CC[C@@]2(C)[C@@]12COC(=O)C2 (stereo partly specified) | inactive [at 9.27 µM]
C/C=C/C=C/C(CC(=O)O)Nc1ccc(C=O)cc1 (stereo unspecified) | inactive
CC1(C)C(=O)N2c3ccccc3[C@]3(CC(n4cnc5ccccc5c4=O)C(=O)O3)[C@H]2N1O (stereo partly specified) | inactive [at 17.4 µM]
C[C@@H]1CCC2C(C)(C)[C@H](O)CC[C@]2(C)[C@@]12Cc1c(O)cc3c(c1O2)CN([C@@H](CCC(=O)O)C(=O)O)C3=O (stereo partly specified) | inactive [at 17.4 µM]
CC1(C)C2CCC1(C)C(OC(=O)C(O)(CC(=O)O)CC(=O)O)C2 (stereo unspecified) | inactive
CC1[C@@H](O)[C@@H](O)C2[C@]3(C)C(C[C@H]4OC(=O)[C@H](O)[C@]1(O)[C@@]24C)C(C)(O)C[C@H](O)[C@H]3O (stereo partly specified) | inactive [at 17.4 µM]
CC(C)(C)NS(=O)(=O)c1cncc(-c2cc(F)c3nc(N)nn3c2)c1 | inactive
C=C(C)[C@@H]1CC[C@]2(C)CC[C@]3(C)C(CCC4[C@@]5(C)CC[C@H](O)C(C)(C)C5CC[C@]43C)C12 (stereo partly specified) | inactive [at 17.4 µM]
Cc1ccc(Sc2cncc3sc(C(N)=O)cc23)cc1 | inactive
COc1cc(C(O)C(CO)Oc2ccc(CCCO[C@@H]3O[C@@H](C)[C@H](O)[C@@H](O)[C@H]3O)cc2OC)ccc1O (stereo partly specified) | inactive [at 17.4 µM]
O=C(NC1CCN(CC(F)(F)F)CC1)c1ccc(-c2cccc(F)c2)nc1 | inactive
CC1=CC(=O)[C@]2(O[C@@H]3O[C@@H](C)[C@H](O)[C@@H](O)[C@H]3O)C=CO[C@@H](O[C@@H]3O[C@H](CO)[C@@H](O)[C@H](O)[C@H]3O)[C@H]12 | inactive [at 17.4 µM]
COc1c2c(c(C)c3c1C(=O)OC3)O[C@@]1(C)C[C@@H](O)[C@]34O[C@](OC)(CC[C@]3(C)[C@H]1C2)OC4(C)C | inactive [at 17.4 µM]
CC1(C)CC=C(c2cnc3ccccc3c2)c2cc(C(=O)Nc3ccc(C(=O)O)cc3)ccc21 | inactive
CCOC(=O)CCNc1cc(N2CCc3ccccc3CC2)nc(-c2cccnc2)n1 | inactive
CCc1cc2c(cc1CC)CC(NCC(O)c1ccc(O)c3[nH]c(=O)ccc13)C2 (stereo unspecified) | inactive

SMILES | outcome
CCC(C)/C=C(C)/C=C/C1=CC2=C(Cl)C(=O)C(C)(OC(C)=O)C(=O)C2(O)C(OC)O1 (stereo unspecified) | inactive [at 17.4 µM]
O=C(O)c1ccccc1NC(=O)N1CCC(c2ccccc2C(F)(F)F)CC1 | inactive
COc1ccc2cc(C(C)C(=O)Oc3ccc(C(N)=S)cc3)ccc2c1 (stereo unspecified) | inactive
O=C1C(Cl)=C(N2CCOCC2)C(=O)N1c1ccc(Cl)c(Cl)c1 | inactive [at 17.4 µM]
CC[C@H]1OC(=O)[C@H](C)[C@@H](OC2C[C@@](C)(OC)[C@@H](O)[C@H](C)O2)[C@H](C)[C@@H](OC2O[C@H](C)C[C@H](NC)[C@H]2O)[C@](C)(O)C[C@@H](C)CN(C)[C@H](C)[C@@H](O)[C@]1(C)O (stereo partly specified) | inactive
C[C@@H]1O[C@@H](O[C@H]2[C@H](O)[C@@H](C(=O)O)O[C@@H](O[C@H]3CC[C@@]4(C)C(CC[C@]5(C)C4CC=C4C6CC(C)(C)CC[C@]6(C(=O)O)CC[C@]45C)C3(C)C)[C@@H]2O[C@@H]2O[C@H](CO)[C@@H](O)[C@H](O)[C@H]2O)[C@H](O)[C@H](O)[C@H]1O (stereo partly specified) | inactive [at 9.27 µM]
CN1CCc2cc(Cl)c(O)cc2[C@@H](c2cccc3c2OCC3)C1 | inactive
C=C(C(=O)O)[C@@H]1CC[C@H](C)[C@@H]2CC(=O)C(C)=C2C1 | inactive
O=C(O)CCc1cc2ccoc2cc1O[C@@H]1O[C@H](CO)[C@@H](O)[C@H](O)[C@H]1O | inactive
COC1C2=C(COC2=O)C2(C)CCCC(C)(CO)C2C1OC(=O)c1ccccc1 (stereo unspecified) | inactive [at 17.4 µM]
C/C(=C\CCC(C)CCO)C(=O)O[C@@H]1[C@@H](O)[C@H](OC2OC=C(C(=O)O)C3CCC(C)(O)C23)O[C@H](CO)[C@H]1O (stereo partly specified) | inactive [at 17.4 µM]
C=C1CCC2(OC1)OC1CC3C4CC=C5CC(O)CC(O[C@@H]6OC[C@@H](O)[C@H](O)[C@H]6O)C5(C)C4CCC3(C)C1(O)C2C (stereo partly specified) | inactive [at 17.4 µM]
C1=Cc2ccccc2C(=C2CCN(CCCCc3nn[nH]n3)CC2)c2ccccc21 | inactive
COc1ccccc1N1CCN(CC(C(=O)NC(C)(C)C)c2ccccc2)CC1 (stereo unspecified) | inactive
C/C1=C\CC[C@H](C)CCO[C@@H]2O[C@H](CO[C@@H]3OC[C@](O)(COC1=O)[C@H]3O)[C@@H](O)[C@H](O)[C@H]2O | inactive [at 17.4 µM]
